SARS 3CLpro inh = SARS-CoV 3CLpro protease inhibition; inhibition, % at 6 µM; AID 1706; P0C6X7; hit rate 0.14% among 290,000; recombinant SARS-CoV 3CLpro, quenched FRET peptide cleavage; in the data active = inhibition above about 12%
BJeLR viability = BJeLR cell viability loss; BJeLR (HRASV12) viability, CellTiter-Glo ATP luminescence, 48 h; inhibition, % (test concentration not listed); hit rate 0.17% among 300,000; AID 1554; in the data active = inhibition above about 50%
PrP UTR inh = suppresses PrP 5' UTR mRNA reporter expression; cell-based PrP 5' UTR mRNA reporter, plate reader; inhibition, % (no concentration beside the values); hit rate 0.35% among 340,000; AID 488862; in the data active = inhibition above about 52%
PrPC TRFRET = inhibitors of human cell surface prion protein PrPC. P04156. TR-FRET read-out. inhibition, % at 13.8 µM. hit rate 0.43% among 370,000. AID 720596; in the data active = inhibition above about 24%
SSB-PriA inh = K. pneumoniae PriA-SSBct interaction inhibition; AlphaScreen SSBct-PriA binding, biotinylated peptide; inhibition, % at 33 µM; hit rate 0.6% among 430,000; AID 1272365; in the data active = inhibition mostly above about 37%, no sharp cut-off; inactive = mostly below about 20%
Hits are given with their value; – = inactive; · = no result shown. Hits are enriched below; roughly 1.2% of the tested compounds scored in any of these assays.

SMILES	SARS 3CLpro inh	BJeLR viability	PrP UTR inh	PrPC TRFRET	SSB-PriA inh
CC(=O)n1cc(N(C(=O)CCl)c2ccc(C)cc2)c2ccccc21	–	84	–	–	–
COC(=O)NC1(C(=O)Nc2nc(-c3ccccn3)cs2)CCCC1	·	·	·	·	95.0
c1ccc2c(-c3cc(C4CCNCC4)[nH]n3)cccc2c1	–	–	–	–	39
O=C([C@H]1CC(=O)N(C2CCOCC2)C1)N1CCN(c2ncccn2)CC1	·	·	·	·	–
CC1=NNC(=O)/C1=C\c1cn(-c2ccccc2)nc1-c1cccs1	–	56	–	–	–
CCCn1c(=NC(=O)c2ccc(Cl)s2)sc2ccc(OC)cc21	·	·	·	·	–
CCOC(=O)c1ccc(NC(=O)c2cc(=O)c(OCc3ccc(F)cc3)cn2C)cc1	·	·	·	·	–
Cc1ccc(S(=O)(=O)CC(=O)Nc2ccccn2)cc1	–	–	–	–	–
NS(=O)(=O)c1ccc(NC(=O)c2ccc(=O)n(Cc3cccc(F)c3)n2)cc1	·	·	·	·	–
COc1ccc(NC(=O)/C(Cl)=C(/Cl)S(=O)(=O)Cc2ccccc2)cn1	–	–	–	94	–
Cc1nc(N2CCC(NC(=O)c3ccc(Br)o3)CC2)cc(C(F)(F)F)n1	·	·	·	·	–
Cc1ccc2c(c1Cl)NC(C(=O)O)C1CC(Sc3ccccc3[N+](=O)[O-])C(Cl)C21 (stereo not given)	–	–	–	·	–
O=S(=O)(Cc1cccc(F)c1)N1CCC2(CC1)OCCN2S(=O)(=O)c1ccc(Cl)cc1	·	·	·	·	–
O=C1C=CC(=O)N1c1ccc(Sc2ccc([N+](=O)[O-])cc2)cc1	–	64	·	·	·
CCCC(=O)N(Cc1cc(=O)[nH]c2ccccc12)c1ccc(OC)cc1	–	–	–	–	–
Cc1cccc(-c2c(NC(=O)c3ccco3)oc3c(C)cccc3c2=O)c1	–	–	–	–	–
COc1ccc(S(=O)(=O)Nc2ccc3c(c2)N(C(=O)C2CCCO2)CC3)cc1OC (stereo not given)	·	·	·	·	–
Cc1cccc(C(O)c2ncc(-c3ccc(Cl)cc3)[nH]2)c1C (stereo not given)	·	·	·	–	·
Cc1ccc(C)c(Nc2nnc(C(C)(C)C)c(=O)[nH]2)c1	·	·	·	·	–
N#Cc1ccccc1OCC(=O)Nc1ccccc1	·	·	·	·	–
C[C@H](Oc1ccccc1)C(=O)N1CCc2cc(S(=O)(=O)N3CCOCC3)ccc21	·	·	·	·	–
CN1C(=O)Cc2cc(NC(=O)c3ccc(-c4ccsc4)cc3)ccc21	·	·	·	·	58.0
Cn1ccnc1SCC1CCN(C(=O)c2cccs2)CC1	·	·	·	·	35
Fc1ccc(C=Nn2cnn(Cc3ccccc3Cl)c2=S)cc1	·	·	·	·	–
CCOc1ccc(NC(=O)CSc2ncc(-c3ccc(F)cc3)n2Cc2ccco2)cc1	–	–	–	–	43.4
SMILES	SARS 3CLpro inh	BJeLR viability	PrP UTR inh	PrPC TRFRET	SSB-PriA inh
CCOC(=O)CN1C(c2cc(OC)c(OC)c(OC)c2)=Nc2ccc(Br)cc2C1c1ccccc1 (stereo not given)	·	·	·	·	–
O=C(CSc1nccn1-c1ccc(Cl)cc1)Nc1cc(C(F)(F)F)ccc1Cl	·	·	·	·	–
Cc1cc2ccccc2n1CCNC(=O)/C=C/c1ccccc1	·	·	·	·	–
COc1ccc(CCNC(=O)c2ccc3c(c2)OCCO3)cc1	–	–	–	–	–
COc1ccccc1NC(=O)Nc1nc(CC(=O)Nc2ccc(N(C)C)cc2)cs1	·	–	–	–	74
CC(=O)C(=NNc1ccc(Cl)cc1Cl)Sc1cccc2cccnc12	·	·	·	·	73
CCN(CC)CCCN1C(=O)C(=O)C(=C(O)c2ccc(Cl)cc2)C1c1ccccn1 (stereo not given)	·	·	·	·	–
O=[N+]([O-])c1ccccc1S(=O)(=O)N1CCc2ccccc21	·	·	·	·	39
COc1ccccc1CNC(=O)C(=O)NCc1n[nH]c(=O)c2ccccc12	·	·	·	·	–
CC(=O)Nc1cccc(NC(=O)Cc2cc(=O)[nH]c(SCc3ccccc3F)n2)c1	·	·	·	·	–
Cc1cc([N+](=O)[O-])ccc1NC(=O)C(=O)N1CCN(C(c2ccccc2)c2ccccc2)CC1	·	·	·	·	–
COc1ccc(C(=O)Nc2cc(C)nn2-c2nc3c(cnn3-c3ccc(F)cc3)c(=O)[nH]2)cc1OC	·	·	·	·	53
Cn1cc(CC(=O)NCC2CCCN2c2ccccc2)c2ccccc21 (stereo not given)	·	·	·	·	39
Cc1ccccc1N1CCN(Cc2ccc(O)c3ncccc23)CC1	·	·	·	·	86.9
NC(=O)c1nc(-c2cccc(Br)c2)nc2c1[nH]c(=O)n2-c1ccc(Cl)c(Cl)c1	·	·	·	·	–
COc1ccc(C(=O)/C=C/C(=O)N(CC(=O)NC2CCCCC2)Cc2ccccc2OC)c(O)c1	–	51.4	–	–	–
Cc1ccc(-c2cc(C(=O)N3CCC(NC(=O)c4cccc(N(C)C)c4)CC3)[nH]n2)c(C)c1	·	·	·	·	48
COc1ccc([C@@]2(C)NN=C3Oc4ccccc4N32)cc1	·	·	·	·	–
CC(C)(C)n1ncc2c(=O)n(NC(=O)c3cccc4ccccc34)cnc21	·	·	·	·	–
Oc1c(N=Nc2ccccn2)ccc2ccccc12	–	61.0	–	–	49.1
COc1ccccc1NC(=O)N1CCN(c2cnnc(N3CCOCC3)c2)CC1	·	·	·	·	–
COc1ccc(OC)c(Nc2nc(CC(=O)Nc3cccc(C)c3C)cs2)c1	·	·	·	·	24
CCCCOc1cccc(C(=O)Nc2nnc(-c3cccs3)o2)c1	·	·	·	·	–
O=C(CCCn1nnnc1CN1CCOCC1)N1CCC(c2ccc(F)cc2)C1 (stereo not given)	–	–	–	–	39
COc1ccc(NC(=O)CN(C)S(=O)(=O)c2ccc3[nH]c(=O)oc3c2)cc1	–	56	–	–	–
SMILES	SARS 3CLpro inh	BJeLR viability	PrP UTR inh	PrPC TRFRET	SSB-PriA inh
O=C1C=C(c2cccs2)C[C@H](c2ccccc2)[C@H]1n1nnc([N+](=O)[O-])n1	–	83	–	–	–
O=C(/C=C/c1ccco1)Nc1cc(Cl)ccc1C(=O)O	–	–	–	–	–
Brc1nc(-c2ccccc2)nc(-c2ccccc2)c1Br	·	51.0	·	–	–
CCN1CCN(Cc2ccc(NC(=O)c3cc(NC(=O)c4cncc(-c5cccs5)c4)cc(OC)c3)cc2C(F)(F)F)CC1	–	–	·	–	42
COc1ccc2c(c1)sc(N)[n+]2Cc1cc(C)cc2cccnc12	–	52	–	–	–
c1ccc(-c2cn(C[C@H]3CC[C@@H]([C@@H]4CC[C@H](Cn5cc(-c6ccccn6)nn5)O4)O3)nn2)nc1	–	–	–	–	101
Cc1ccc(C(N)=NOC(=O)c2ccco2)cc1	·	·	·	·	–
Cc1ccc(SCCCNC(=O)Nc2ncccn2)cc1	·	·	·	·	–
C[n+]1c(/C=C/c2ccc(O)cc2)ccc2ccccc21	–	–	–	–	–
Cc1ccccc1-c1nc(CSc2nc3c(c(=O)[nH]2)CCC3)c(C)o1	–	–	–	–	93.8
CCOC(=O)C1CCN(Cc2ccc(O)c3ncccc23)CC1	–	–	–	–	93.6
O=C1c2ccccc2C(=O)N1CCCCN(C(=O)c1ccc([N+](=O)[O-])o1)c1ccc(Cl)cc1	·	·	·	·	40
O=C1NN=CN2N=C(c3ccccc3)CC12 (stereo not given)	·	·	·	·	–
CN=c1scc(-c2ccccc2F)n1/N=C/c1ccc(O)c(O)c1O	–	–	–	–	·
CCOC(=O)C(NCc1ccccn1)(NC(=O)c1cccnc1)C(F)(F)F (stereo not given)	–	–	–	–	50.7
COc1ccc(NC(=O)/C(Cl)=C(/Cl)S(=O)Cc2ccc(Cl)cc2)cn1 (stereo not given)	–	·	–	29	–
Cc1cc(C(=O)Nc2nc(-c3ccccn3)cs2)c(C)s1	·	·	·	·	–
CCC1=C(OC(=O)N(CC)CC)N2C(=O)OC(=NCc3ccccc3)[C@]2(C)[C@H]2C1=CC[C@H]1C(=O)N(c3ccccc3)C(=O)[C@H]12	·	–	–	–	–
O=C(NC[C@@H](c1cccs1)N1CCOCC1)c1cc(C2CC2)on1	·	·	·	·	–
